Among the data in PubChem BioAssay are cell count and inhibition values, retold here.

The structures appear in SMILES notation. Calls of active or inactive are those of the source.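 The calls were made as follows: active = inhibition above 20% together with a positive visual image hit; inconclusive = visual image hit but inhibition not above 20%; inactive = no visual image hit.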

As a reminder, the inhibition is the drop in the measured response relative to a control, in per cent.

The assay is described as follows: inhibitors of TNFa-induced NFkB p65 translocation, primary screen, imaging, HUVEC, MLSMR starter and 10KST1 sets (AID 438).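 Also: compound added about 3h40 before a 20 min TNFalpha stimulation.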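 As to inhibition: signal is the nuclear over cytoplasmic p65 intensity ratio per well.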 The note with it: HUVEC TNFa-induced p65 nuclear translocation; cell count: measured here: nuclei count (cytotoxicity indicator), at 2.08 µM; inhibition: at 2 µM, stronger effect = higher value, 0% TNFa-plus-vehicle, 100% no-TNFa wells.
On to `c1ccc(-n2ncc3c(N4CCCCC4)ncnc32)cc1`, for which the cell count came to 655 and the inhibition was -3.9% (inactive).

`CCCCn1cnc2c1c(=O)n(C)c(=O)n2C`: the inhibition is -7.5% (inactive) and the cell count turned out to be 797.

Consider `CCOC(=O)C1=C(C)Nc2nnnn2C1c1ccc(OC)c(Br)c1` (stereo not given), for which the inhibition was 5.8% (inactive) and the cell count amounted to 635.

Regarding `Cc1ccc(S(=O)(=O)Nc2nc3ccccc3nc2NCc2ccco2)cc1`, the inhibition was 7.1% (inactive) and the cell count was determined as 686.

As to `CCOC(=O)c1ccc2ncc(C(=O)OCC)c(NCCN(C)C)c2c1`, the cell count turned out to be 770 and the inhibition is -3.3% (inactive).

With `N#Cc1c2n(c(=S)n(-c3ccccn3)c1=O)CCCCC2`, the cell count is 588 and the inhibition is -26.4% (inactive).

Regarding `Cc1ccc2nc(-c3ccc4c(c3)OCCO4)cc(C(=O)O)c2c1`, the cell count turned out to be 337 and the inhibition is -10.3% (inactive).

Consider `N#Cc1c(N)c(C(=O)c2ccccc2)n2c1CCCC2`, for which the cell count was determined as 270 and the inhibition is -3.7% (inactive).

Regarding `COCCn1c(COc2ccc(Cl)cc2)nnc1SCC(N)=O`, the inhibition was 3.4% (inactive) and the cell count was 424.

`CC1Cc2ccccc2N1S(=O)(=O)c1cccc(C(=O)OCC(=O)NC2CCS(=O)(=O)C2)c1` (stereo not given): the inhibition was 0.7% (inactive) and the cell count came out at 657.

Take `C=CCn1c(SCC(=O)NC2CCCCC2)nnc1-c1sc(N)nc1C`: the inhibition is -7.3% (inactive) and the cell count is 639.

As to `Cc1ccc(CSc2nc3c(c(=O)[nH]2)CCC3)cc1`, the inhibition is 11.5% (inactive) and the cell count stood at 423.

For the molecule `Cc1nnc(NC(=O)c2ccco2)s1`, the inhibition was 1.3% (inactive) and the cell count was determined as 697.

In the case of `CCN(CC)c1ccc2cc(NC(=O)CCC(=O)O)c(=O)oc2c1`, the cell count was 463 and the inhibition was -21.1% (inactive).

With `CCCCC(=O)NCCc1ccc(S(N)(=O)=O)cc1`, the cell count came to 555 and the inhibition is 10.7% (inactive).
